Assay [1] concerns Human papillomavirus type 1a protein E7 (residues 44-93). The assay is described as follows: HPV1a E7 fragment binders on microarrays, primary screen, biochemical, small-molecule microarray, residues 44-93, 635 nm fluorescence (AID 1108).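 Note: E7 fragment applied at 1 µg/mL in TBST for 1 h at 4 C; score combines spot fluorescence with its signal to noise ratio.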 The following applies: small-molecule microarray binding, fluorescence 635 nm; higher = more signal.
A short description of assay [2]: modulators of HCV replicon luciferase signal, primary screen, HCV replication inhibitor project, Huh7 cells, luciferase reporter (AID 1109).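 Note: huh7 hepatoma cells harbouring a luciferase neomycin HCV replicon reporter; luciferase luminescence as measure of HCV replicon replication; test concentration not given here.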 The following applies: 48 h, higher = more signal.
The target in assay [3] is Left-right determination factor 2 (Homo sapiens) (UniProt O00292). The assay is described as follows: LEFTY2 binders on small-molecule microarrays, primary screen, biochemical, small-molecule microarray, 635 nm fluorescence scan (AID 1110). The following applies: LEFTY2 binding, higher = more signal.
The target of assay [4] is Calmodulin-1 (Homo sapiens) (UniProt P0DP23). Kind of assay: CALM1 binders on microarrays, EGTA buffer, profiling panel, biochemical, small-molecule microarray, Cy5-labelled CALM1 (AID 1111).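 Note: labelled calmodulin applied in Tris saline Tween buffer holding calcium plus EGTA and DTT.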 The following applies: Cy5-CALM1 binding fluorescence, higher = more signal.
Assay [5] shares this target. Kind of assay: calcium-bound CALM1 binders on microarrays, profiling panel, artefact control for SMM control-protein annotation, biochemical, small-molecule microarray, Cy5-labelled CALM1, plus calcium (AID 1112).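 Note: score merges spot fluorescence with signal to noise from triplicate slides.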 The conditions noted are these: Cy5-CALM1 binding fluorescence, higher = more signal.
Assay [6] in a line: small-molecule microarray binders of probe aWnt5a, primary screen, biochemical, biotinylated probe, 635/667 nm fluorescence (AID 1113).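 Note: score merges 667 nm fluorescence intensity with signal-to-noise per printed feature.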 The following applies: higher = more signal.
Assay [7] can be described thus: small-molecule microarray binders of probe aShh, primary screen, biochemical, biotinylated probe, 635/667 nm fluorescence (AID 1114).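 Note: probe is biotin-labelled aShh protein from a stem cell growth factor screen; measures binding of labelled protein to compounds printed on the slide; score merges feature fluorescence at 667 nm with signal-to-noise.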 The conditions noted are these: higher = more signal.
Assay [8] in a line: small-molecule microarray binders of probe aNog, primary screen, biochemical, biotinylated probe, 635/667 nm fluorescence (AID 1115).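 Note: probe is biotinylated aNog protein used at 0.15 µg/mL for 1 h at 4 C; z-score combines 667 nm fluorescence of each spot with its signal to noise.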 The conditions noted are these: higher = more signal.
Assay [9] has as its target Torsin-1A-interacting protein 1 (Homo sapiens) (UniProt Q5JTV8). Kind of assay: LAP1 binders from COS7 cell lysate, primary screen, small-molecule microarray, 635/667 nm fluorescence (AID 1116). The conditions noted are these: COS7-hLAP1 lysate binding, 635 nm fluorescence, higher = more signal.
The target in assay [10] is Alpha-bungarotoxin (Bungarus multicinctus) (UniProt P60615). The assay is described as follows: alpha-bungarotoxin binders on microarray, profiling panel, artefact control for SMM control protein annotation, biochemical, small-molecule microarray, Alexa647 label, 635/667 nm fluorescence (AID 1117). The following applies: alpha-BTX-A647 binding fluorescence, higher = more signal.

Each structure is given as a SMILES string.

Chain of Left-right determination factor 2 (Homo sapiens) (O00292 whole entry, looked up): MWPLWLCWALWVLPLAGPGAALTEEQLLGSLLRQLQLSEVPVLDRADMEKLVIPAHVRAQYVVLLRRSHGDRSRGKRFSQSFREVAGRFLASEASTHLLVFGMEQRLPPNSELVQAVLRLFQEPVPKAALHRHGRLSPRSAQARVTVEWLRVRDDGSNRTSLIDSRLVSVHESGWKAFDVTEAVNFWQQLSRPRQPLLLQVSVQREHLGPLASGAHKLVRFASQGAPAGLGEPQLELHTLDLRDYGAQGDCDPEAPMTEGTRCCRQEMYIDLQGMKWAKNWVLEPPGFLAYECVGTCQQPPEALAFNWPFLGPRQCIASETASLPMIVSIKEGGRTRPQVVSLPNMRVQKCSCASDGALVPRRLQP
Chain of Alpha-bungarotoxin (Bungarus multicinctus) (P60615 whole entry, looked up): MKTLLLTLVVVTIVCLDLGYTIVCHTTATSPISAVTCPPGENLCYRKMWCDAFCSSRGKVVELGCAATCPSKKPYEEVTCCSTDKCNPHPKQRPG
Chain of Torsin-1A-interacting protein 1 (Homo sapiens) (Q5JTV8 whole entry, looked up): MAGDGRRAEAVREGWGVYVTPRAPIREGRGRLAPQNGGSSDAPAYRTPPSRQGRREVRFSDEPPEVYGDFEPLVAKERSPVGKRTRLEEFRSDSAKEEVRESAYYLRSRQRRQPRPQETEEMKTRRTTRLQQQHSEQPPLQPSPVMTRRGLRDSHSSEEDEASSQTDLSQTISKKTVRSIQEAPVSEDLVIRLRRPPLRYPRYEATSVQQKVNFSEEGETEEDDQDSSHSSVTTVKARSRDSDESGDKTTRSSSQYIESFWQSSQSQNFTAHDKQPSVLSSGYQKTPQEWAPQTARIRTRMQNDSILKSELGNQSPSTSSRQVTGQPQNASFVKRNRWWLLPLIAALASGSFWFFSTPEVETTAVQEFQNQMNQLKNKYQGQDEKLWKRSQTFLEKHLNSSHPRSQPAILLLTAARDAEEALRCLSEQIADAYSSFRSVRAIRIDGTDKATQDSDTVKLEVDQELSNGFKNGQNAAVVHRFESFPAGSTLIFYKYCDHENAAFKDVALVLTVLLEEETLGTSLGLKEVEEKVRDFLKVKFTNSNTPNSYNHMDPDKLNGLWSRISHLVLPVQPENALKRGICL

As for `COC(=O)[C@@]1(Cc2ccc(OC)cc2)[C@H]2c3cc(C(=O)N(C)C)n(Cc4nc5ccccc5[nH]4)c3C[C@H]2CN1C(=O)c1ccccc1`, the composite z-score in assay [1] was 1.48; in assay [3] it was -0.314; in assay [4] it was 2.08; in assay [5], 1.06; in assay [6], 0.343; in assay [7], 0.361. Moreover, the composite z-score worked out at 1.81 in assay [8], 0.564 in assay [9] and 1.26 in [10]. Besides, the z-score in assay [2] is -1.81.
Consider `CCOC(=O)C[C@H]1[C@H](OC(=O)Cc2ccc3c(c2)OCO3)[C@@H](NC(=O)Cc2ccc(OC)cc2)c2cc(OCCCO)ccc2N1C(=O)c1ccccc1`, for which the composite z-score in assay [1] is 0.142; in assay [3], 0.609; in assay [4], 0.0314; in assay [5] it was -0.551; in [6], -0.154; in [7], 0.233. Further, the composite z-score stood at 0.588 in assay [8], 0.569 in assay [9] and 0.997 in [10]. This compound had a z-score in [2] of -1.72.
Consider `Cc1ccc(F)cc1S(=O)(=O)N[C@@H]1CCN(Cc2ccc(Oc3ccccc3)cc2)C1`, for which the composite z-score is -1.39 in [1]; 0.74 in [3]; -1.08 in [4]; -0.466 in [5]; -0.147 in [6]; -0.195 in assay [7]. For the same compound, the composite z-score was -0.388 in assay [8], -0.104 in assay [9] and 0.471 in assay [10]. The same compound gave a z-score in assay [2] of -3.67.
For `CN1C2C=C(CCCO)C(C3C(=O)N(C(N)=O)C(=O)C32)C1c1cccs1` (stereo not given), the composite z-score was 0.261 in assay [1]; 0.362 in assay [3]; -0.555 in [4]; -0.328 in assay [5]; 0.535 in assay [6]; -0.138 in assay [7]. For the same compound, the results for the composite z-score in [8], in assay [9] and in assay [10] were -0.0987, 0.377 and 0.378, respectively. In [2], this compound displayed a z-score of -0.364.
Consider `CN(C)CCCNC(=O)[C@@H]1c2ccccc2C(=O)N(CC23CC4CC(CC(C4)C2)C3)[C@H]1c1ccc(CO)cc1`, for which the composite z-score in [1] is 1.47; in assay [3], 0.832; in assay [4] it was 0.309; in assay [5], -0.632; in [6], 0.0215; in [7], -0.542. Further, the composite z-score in [8] was -0.403; in [9] it was 0.858; in [10], 1.65. The z-score in assay [2] is -3.1.
Regarding `C=CCN1C(=O)[C@@]2(O[C@@H](CCn3cc([C@H](O)c4ccccc4)nn3)[C@H]([Si](C)(C)c3ccc(OC)cc3)[C@H]2C)c2ccccc21`, the composite z-score in assay [1] is 0.733; in assay [3], 0.245; in assay [4], 0.134; in [5] it was -0.506; in [6], 0.0973; in assay [7], -0.0769. The composite z-score in [8] is 0.0308; in [9], 0.676; in assay [10] it was 1.21. Besides, the z-score in [2] was -3.04.
Turning to `CON(C)C(=O)C=C1C[C@@H](c2cccc(Cl)c2)O[C@@H](c2cccc(Cl)c2)O1`, the composite z-score in assay [1] is 0.151; in [3] it was 0.158; in assay [4] it was 0.389; in assay [5] it was 0.3; in assay [6] it was -0.0704; in [7], 0.134. Besides, the composite z-score in [8] was -0.389; in assay [9] it was 0.525; in assay [10], 0.764. The z-score in assay [2] was -3.11.
Take `O=C1c2ccccc2[C@](Cc2ccccc2I)(C(=O)NCc2ccccc2)[C@H](c2ccc(CO)cc2)N1C1CCCCC1`: the composite z-score in [1] is 1.4; in [3], 0.835; in [4], 1.28; in assay [5] it was 1.08; in assay [6], -0.0691; in assay [7], 0.217. The composite z-score was 0.347 in [8], 0.616 in assay [9] and 0.705 in [10]. In [2], this compound showed a z-score of -1.93.
Turning to `Cc1ccc(S[C@]2(C(=O)NC3CC3)CC(=O)N(Cc3ccccc3Cl)[C@@H]2c2ccc(CO)cc2I)cc1`, the composite z-score in assay [1] is 1.45; in assay [3], -0.355; in assay [4], 0.156; in assay [5] it was -0.274; in assay [6], 0.109; in [7], 0.0062. Moreover, the composite z-score in assay [8] was -0.429; in assay [9], 0.769; in assay [10], 0.939. The z-score in assay [2] was -1.57.
On to `CC=CC(O)C1C=CC2C(=O)N(C)C(=O)C2N1Nc1ccc([N+](=O)[O-])cc1[N+](=O)[O-]` (stereo not given), for which the composite z-score was -0.0226 in assay [1]; -0.324 in assay [3]; -0.086 in assay [4]; -0.541 in assay [5]; -0.148 in [6]; 0.166 in assay [7]. The figures for the composite z-score in [8], in assay [9] and in assay [10] were 0.0471, -0.345 and -0.297, respectively. Further, in assay [2], the z-score is -0.121.
As to `CC1CC/C=C\[C@H]2OC34C=CCN(CCN5CCOCC5)C(=O)[C@H]3N(CCO)C(=O)[C@@H]4C2C(=O)O1` (stereo not given in full), the composite z-score is -1.99 in assay [1]; -1.2 in assay [3]; -0.714 in [4]; -0.307 in assay [5]; -0.166 in [6]; -0.154 in assay [7]. Besides, the composite z-score was -0.145 in assay [8], 0.0159 in assay [9] and -1.02 in [10]. The compound also returned a z-score in assay [2] of -0.504.
Consider `COC(=O)[C@@]1(Cc2ccc(OC)cc2)[C@H]2c3cc(C(=O)N4CCCC4)n(CCc4cc5ccccc5[nH]4)c3C[C@H]2CN1C(=O)c1ccccc1`, for which the composite z-score in [1] is 1.41; in [3], -0.239; in [4], 2.44; in [5], 0.913; in assay [6], 0.239; in assay [7], -0.19. The composite z-score in assay [8] was determined as 2.21; in assay [9], 2.4; in assay [10] it was 1.21. Moreover, the z-score in [2] was -1.85.
In the case of `COCCOC(=O)N1C(=O)[C@@]2(c3cc(C#CC4=CCCCC4)ccc31)[C@H](c1ccc(O)cc1)N1[C@H](c3ccccc3)[C@H](c3ccccc3)OC(=O)[C@H]1[C@@H]2C(=O)Nc1nc2ccccc2s1`, the composite z-score was 0.909 in assay [1]; 0.494 in assay [3]; 1.81 in assay [4]; 0.0702 in assay [5]; -0.0654 in [6]; -0.066 in [7]. The composite z-score is -0.482 in assay [8], 1.12 in assay [9] and 1.21 in assay [10]. In [2], this compound displayed a z-score of -0.598.
Consider `Cc1c(NC(=O)/C(C#N)=C/C=C/c2ccccc2[N+](=O)[O-])c(=O)n(-c2ccccc2)n1C`, for which the composite z-score is 0.475 in [1]; 0.34 in assay [3]; 0.517 in [4]; 0.188 in assay [5]; -0.092 in [6]; -0.292 in assay [7]. Also, the composite z-score in [8] was -0.527; in assay [9], 0.37; in assay [10], 0.556. The z-score in assay [2] is -2.79.
As to `Cc1ccc(S[C@]2(C(=O)NCCN3CCOCC3)CC(=O)N(Cc3ccccc3C(F)(F)F)[C@@H]2c2ccc(CO)cc2I)cc1`, the composite z-score in assay [1] was 0.323; in [3], -1.49; in assay [4], -0.69; in [5], 0.116; in [6] it was -0.0792; in [7], -0.0866. Further, the values for the composite z-score in assay [8], in assay [9] and in assay [10] were 0.0331, -0.0897 and -0.529, respectively. Further, the z-score in [2] was -1.64.
In the case of `O=C1O[C@@H](c2ccccc2)[C@@H](c2ccccc2)N2[C@@H](c3ccc(O)cc3)[C@]3(C(=O)Nc4ccccc43)[C@@H](C(=O)Nc3nc4ccccc4s3)[C@H]12`, the composite z-score in assay [1] is 1.36; in assay [3], 0.0034; in assay [4], 1.28; in assay [5], -0.596; in [6] it was 0.0495; in [7] it was 0.0815. Moreover, the results for the composite z-score in assay [8], in [9] and in [10] were -0.179, 0.0579 and 1.32, respectively. Moreover, in [2], the z-score is -2.35.
Regarding `O=C(CS)NCCCCCCNC(=O)[C@H]1C[C@H]2C(=O)N[C@@H](Cc3ccccc3)C(=O)N2[C@H]1c1cccc(OCCO)c1`, the composite z-score in assay [1] came to 1.37; in [3], 1.23; in assay [4] it was 1.79; in assay [5] it was 0.0164; in assay [6] it was 0.0066; in assay [7] it was 0.676. Moreover, the composite z-score in [8] came out at 0.897; in assay [9], 1.38; in assay [10] it was 2.44. The z-score in assay [2] is -0.963.
For `COc1ccc([Si](C)(C)[C@H]2[C@H](CC(=O)N3Cc4ccccc4C[C@H]3CO)O[C@@]3(C(=O)N(Cc4cccc(N5CCCCC5=O)c4)c4ccccc43)[C@@H]2C)cc1`, the composite z-score was 0.551 in assay [1]; 0.983 in assay [3]; -0.226 in assay [4]; -0.48 in assay [5]; -0.043 in assay [6]; -0.0553 in assay [7]. Moreover, the figures for the composite z-score in assay [8], in [9] and in assay [10] were -0.0206, 0.547 and 0.244, respectively. Besides, in [2], the z-score was -3.77.
